The nature of assay [1]: optical density shifts of acrAB sulA E. coli – strain DRC41, OD650, 48 h, E. coli filamentation inducer project, primary screen (AID 1152).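 Note: E. coli MC1000 strain DRC41 lacking acrAB efflux pump and sulA.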 As to conditions: higher = more signal, called active from +8 up or from −8 down.
A short description of assay [2]: probe aLefty1 binding on compound microarray – biochemical, small-molecule microarray, 635/667 nm fluorescence, primary screen (AID 1153).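 Note: score merges spot fluorescence with signal-to-noise ratio from the scanned slide images.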 To be noted: higher = more signal.
Assay [3] is described as follows: plasmodial surface anion channel blockers, osmotic lysis – cell-based, P. falciparum Indochina, OD700, 1 h, primary screen (AID 1154). To be noted: P. falciparum Indochina infected RBC osmotic lysis, higher = more signal, called active from +8 up or from −8 down.
Assay [4] is described as follows: plasmodial surface anion channel blockers, osmotic lysis – cell-based, P. falciparum Indochina, OD700, 2 h, primary screen (AID 1155).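 Note: lysis reports solute entry through the parasite surface anion channel PSAC.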 To be noted: P. falciparum Indochina infected erythrocytes, higher = more signal, called active from +8 up or from −8 down.
A short description of assay [5]: changes in parasitized red cell lysis, either direction – P. falciparum Indochina, OD700, 3 h, PSAC antagonist project, primary screen (AID 1156). To be noted: P. falciparum-infected erythrocytes, osmotic lysis, higher = more signal, called active from +8 up or from −8 down.
A short description of assay [6]: plasmodial surface anion channel blockers, osmotic lysis – cell-based, P. falciparum Indochina, OD700, 18 h, primary screen (AID 1157). To be noted: P. falciparum Indochina infected erythrocytes, osmotic lysis OD700, 18 h; higher = more signal, called active from +8 up or from −8 down.
A short description of assay [7]: S6 kinase pathway phospho-S6 level changes – cell-based, A549, cytoblot, luminescence, serum-stimulated, primary screen (AID 1158).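 Note: serum-stimulated A549 lung adenocarcinoma cells; signal is phosphorylated S6 detected by cytoblot immunostaining with HRP secondary.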 To be noted: 5 h, higher = more signal.
Assay [8] has as its target NADPH oxidase 2 (Homo sapiens) (UniProt P04839). Kind of assay: compounds shifting NOX2 Amplex Red fluorescence – cell-based, HEK293-NOX2, PMA-stimulated, NOX inhibitor project, primary screen (AID 1159). Note: test concentration not given here. As to conditions: 45 min, higher = more signal, called active from +8 up or from −8 down.
The target of assay [9] is NADPH oxidase 4 (Homo sapiens) (UniProt Q9NPH5). Kind of assay: compounds shifting NOX4 Amplex Red fluorescence – cell-based, HEK293-NOX4, tetracycline-induced, NOX inhibitor project, primary screen (AID 1160). As to conditions: HEK293-NOX4, Amplex Red H2O2 fluorescence, 45 min; higher = more signal, called active from +8 up or from −8 down.
In assay [10] the target is NADPH oxidase 5 (Homo sapiens) (UniProt Q96PH1). Kind of assay: compounds shifting NOX5 Amplex Red fluorescence – cell-based, HEK293-NOX5, NOX inhibitor project, primary screen (AID 1161). To be noted: HEK293-NOX5, ionomycin, 45 min, higher = more signal.
Assay [11] can be described thus: compound effects on lung adenocarcinoma cell viability – A549, calcein-AM fluorescence, 48 h, basal, profiling panel (AID 1162). Note: test concentration not given here. As to conditions: higher = more signal.
Assay [12] in a line: compound effects on differentiated 3T3-L1 adipocyte viability – cell-based, 3T3-L1 adipocytes, calcein-AM fluorescence, 48 h, basal, profiling panel (AID 1163). Note: test concentration not given here. To be noted: 3T3-L1 adipocytes viability, higher = more signal.
Assay [13] in a line: compound effects on hepatocellular carcinoma cell viability – HepG2, calcein-AM fluorescence, 48 h, basal, profiling panel (AID 1164). Note: test concentration not given here. As to conditions: higher = more signal.
Assay [14] is described as follows: compound effects on multiple myeloma cell viability – MM1S, calcein-AM fluorescence, 48 h, basal, profiling panel (AID 1165).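 Note: viability of MM1S multiple myeloma cells under basal unstimulated conditions; test concentration not given here.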 To be noted: higher = more signal.
Assay [15] is described as follows: calcein-AM signal in unstimulated myeloma cells – cell-based, calcein-AM fluorescence, 48 h, PK04 Diversity Set, profiling panel (AID 1166).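 Note: cells grown under basal conditions without added stimulus; test concentration not given here.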 As to conditions: RPMI8226 myeloma viability, higher = more signal.
Assay [16] in a line: JC-1 mitochondrial signal, unstimulated HepG2 cells – cell-based, JC-1 fluorescence, 24 h, 100 nL compound, profiling panel (AID 1167). Note: test concentration not given here. To be noted: HepG2 mitochondrial potential, higher = more signal.
Assay [17] is described as follows: JC-1 mitochondrial signal, unstimulated adipocytes – cell-based, JC-1 fluorescence, 3T3-L1 adipocytes, 24 h, 100 nL compound, profiling panel (AID 1168). Note: test concentration not given here. As to conditions: JC-1 mitochondrial fluorescence, higher = more signal, called active from +8 up or from −8 down.
The nature of assay [18]: JC-1 mitochondrial signal, unstimulated myeloma cells – cell-based, JC-1 fluorescence, RPMI8226, 24 h, 100 nL compound, profiling panel (AID 1169). Note: test concentration not given here. As to conditions: JC-1 mitochondrial potential fluorescence, higher = more signal.
Assay [19] in a line: JC-1 mitochondrial signal, unstimulated MM1S myeloma – cell-based, JC-1 fluorescence, 24 h, 100 nL compound, profiling panel (AID 1170). Note: test concentration not given here. As to conditions: MM1S mitochondrial potential, higher = more signal.
The nature of assay [20]: resazurin metabolic signal in A549 cells – cell-based, resazurin fluorescence, 24 h, PK04 Diversity Set, profiling panel (AID 1171). Note: test concentration not given here. As to conditions: A549 viability, higher = more signal, called active from +8 up or from −8 down.

“And” between values parts separate entries of the source, which are not always exact repeats. Equal values may be shown once. The source made the active and inactive calls.

NADPH oxidase 4 (Homo sapiens), sequence (Q9NPH5 whole entry, looked up): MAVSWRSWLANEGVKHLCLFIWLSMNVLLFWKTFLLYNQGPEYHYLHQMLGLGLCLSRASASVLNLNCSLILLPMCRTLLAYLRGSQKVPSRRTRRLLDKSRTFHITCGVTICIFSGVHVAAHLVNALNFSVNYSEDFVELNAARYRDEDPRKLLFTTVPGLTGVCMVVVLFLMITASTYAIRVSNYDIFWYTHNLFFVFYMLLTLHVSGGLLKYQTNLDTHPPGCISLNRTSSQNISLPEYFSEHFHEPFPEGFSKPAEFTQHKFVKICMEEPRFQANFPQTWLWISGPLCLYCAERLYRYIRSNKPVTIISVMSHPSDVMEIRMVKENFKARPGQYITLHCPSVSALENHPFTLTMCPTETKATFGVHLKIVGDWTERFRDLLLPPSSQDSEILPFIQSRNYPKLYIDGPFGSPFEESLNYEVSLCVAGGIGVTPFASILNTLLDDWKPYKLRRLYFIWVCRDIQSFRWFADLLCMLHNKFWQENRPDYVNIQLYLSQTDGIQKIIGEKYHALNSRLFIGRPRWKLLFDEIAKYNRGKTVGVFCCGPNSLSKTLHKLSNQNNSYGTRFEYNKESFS
NADPH oxidase 5 (Homo sapiens), sequence (Q96PH1 whole entry, looked up): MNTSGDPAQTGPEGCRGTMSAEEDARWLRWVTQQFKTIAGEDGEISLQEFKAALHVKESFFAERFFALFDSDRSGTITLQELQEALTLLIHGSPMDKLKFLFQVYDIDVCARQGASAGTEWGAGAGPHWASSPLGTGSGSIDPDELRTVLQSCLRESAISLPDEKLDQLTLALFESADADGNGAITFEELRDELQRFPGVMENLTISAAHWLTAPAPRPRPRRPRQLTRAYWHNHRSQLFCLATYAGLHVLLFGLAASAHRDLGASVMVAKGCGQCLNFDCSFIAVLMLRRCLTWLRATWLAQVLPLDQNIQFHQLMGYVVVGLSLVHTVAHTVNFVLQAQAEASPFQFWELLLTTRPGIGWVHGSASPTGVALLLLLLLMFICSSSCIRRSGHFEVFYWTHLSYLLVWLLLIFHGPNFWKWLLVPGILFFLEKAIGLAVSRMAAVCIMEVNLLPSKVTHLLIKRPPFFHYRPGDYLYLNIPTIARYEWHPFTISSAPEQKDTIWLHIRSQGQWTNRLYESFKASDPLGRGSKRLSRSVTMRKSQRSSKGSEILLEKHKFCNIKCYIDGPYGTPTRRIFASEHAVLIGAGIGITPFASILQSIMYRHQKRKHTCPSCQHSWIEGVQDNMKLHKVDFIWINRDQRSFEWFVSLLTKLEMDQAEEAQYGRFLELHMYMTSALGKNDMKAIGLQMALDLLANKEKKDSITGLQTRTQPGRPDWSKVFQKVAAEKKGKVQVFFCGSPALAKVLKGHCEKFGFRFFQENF
NADPH oxidase 2 (Homo sapiens), sequence (P04839 whole entry, looked up): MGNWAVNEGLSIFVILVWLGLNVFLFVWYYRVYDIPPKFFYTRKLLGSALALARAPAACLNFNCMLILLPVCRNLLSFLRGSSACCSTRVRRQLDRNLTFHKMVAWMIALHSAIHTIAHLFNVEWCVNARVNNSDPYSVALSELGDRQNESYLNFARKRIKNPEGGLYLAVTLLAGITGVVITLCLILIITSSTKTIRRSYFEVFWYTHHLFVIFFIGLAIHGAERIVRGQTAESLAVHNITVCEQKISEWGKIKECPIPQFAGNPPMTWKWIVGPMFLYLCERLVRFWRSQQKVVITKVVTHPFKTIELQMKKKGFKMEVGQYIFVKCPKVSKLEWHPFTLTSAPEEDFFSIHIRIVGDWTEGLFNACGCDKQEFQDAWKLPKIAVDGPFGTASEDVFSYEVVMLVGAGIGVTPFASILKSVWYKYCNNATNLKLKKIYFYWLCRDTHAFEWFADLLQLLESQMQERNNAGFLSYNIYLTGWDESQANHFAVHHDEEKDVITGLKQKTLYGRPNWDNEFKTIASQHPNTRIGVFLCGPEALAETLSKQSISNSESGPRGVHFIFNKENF

On to `CC(CO)N1C(=O)[C@@H]2C3C(=O)OCCC=C[C@H]3OC23C=CCN(C(C)(C)C)C(=O)[C@@H]13` (stereo not given in full), for which the z-score is -0.745 (inactive) and -0.506 (inactive) in assay [1]; 0.901 (inactive) and 1.86 (inactive) in assay [3]; -0.27 (inactive) and 0.449 (inactive) in [4]; 1.02 (inactive) and 0.409 (inactive) in [5]; 0.406 (inactive) and 0.112 (inactive) in assay [6]; 1.11 and -0.113 in assay [7]. Further, the z-score in [8] was 0.793 (inactive) and 1.49 (inactive); in assay [9], 0.0644 (inactive) and 0.425 (inactive); in assay [10] it was 1.96 and 2.84; in [11], -0.418 and -0.461; in [12], -0.142 and -0.791; in assay [13] it was -1.27 and -0.487. For the same compound, the z-score was -0.388 and 0.885 in [14]; -0.0799 and 0.143 in assay [15]; -0.985 and -1.27 in assay [16]; -0.105 (inactive) and -0.534 (inactive) in [17]; 0.914 and -0.0183 in assay [18]; 0.157 and -0.365 in [19]. For the same compound, the z-score in assay [20] was -0.731 (inactive) and -0.299 (inactive). For the same compound, the composite z-score in assay [2] was -0.224 and 0.227.

`Cc1ccc(S(=O)(=O)N[C@H]2COC(=O)[C@@H](Cc3ccccc3)NC(=O)[C@@H](C)COC(=O)CC=C[C@@H]2C)cc1`: the z-score is -0.193 (inactive) and 0.569 (inactive) in assay [1]; 0.649 (inactive) and 1.51 (inactive) in [3]; 0.237 (inactive) and 0.491 (inactive) in [4]; 0.377 (inactive) and 1.9 (inactive) in assay [5]; 0.252 (inactive) and 0.148 (inactive) in assay [6]; 0.0356 and 0.201 in assay [7]. In addition, the z-score was -0.34 (inactive) and 0.252 (inactive) in assay [8]; -0.302 (inactive) and -0.127 (inactive) in assay [9]; 0.189 and 0.00698 in [10]; 0.671 and -0.545 in [11]; -0.433 and 1.08 in assay [12]; 0.364 and -1.68 in [13]. Further, the z-score was -1.13 and 1.05 in [14]; -0.372 and -0.784 in assay [15]; 0.0571 and -0.176 in assay [16]; -0.517 (inactive) and -0.812 (inactive) in [17]; -0.259 and 0.107 in assay [18]; 0.242 and -1.28 in assay [19]. Besides, in assay [20], the z-score is 0.0258 (inactive) and 0.392 (inactive). Besides, the composite z-score in assay [2] was -0.232 and -0.0645.

Consider `C=CCN(CCCCC)C(=O)C(c1cccs1)N(CCOCCO)C(=O)/C=C\C(=O)O` (stereo not given), for which the z-score in assay [1] was 1.53 (inactive) and 1.77 (inactive); in assay [3] it was 1.03 (inactive) and 0.0763 (inactive); in assay [4] it was -1.53 (inactive) and -1.1 (inactive); in assay [5] it was -0.772 (inactive) and -1.06 (inactive); in [6] it was -1.88 (inactive) and -1.64 (inactive); in assay [7] it was 1.27 and 0.842. The z-score in assay [8] is -0.224 (inactive) and 0.208 (inactive); in assay [9], -0.617 (inactive) and -0.64 (inactive); in [10], -0.366 and 0.183; in assay [11], 0.457 and 0.414; in assay [12], 0.314 and -0.158; in assay [13], 0.341 and 0.976. Besides, the z-score in [14] was 1.85 and 1.71; in assay [15], 0.025 and 0.586; in assay [16], 0.69 and -0.139; in assay [17] it was 1.03 (inactive) and 0.45 (inactive); in assay [18] it was 0.0935 and -0.719; in [19], -0.512 and 0.0846. Also, in assay [20], the z-score was -0.186 (inactive) and -0.954 (inactive). Further, in assay [2], the composite z-score is -1.26 and -0.239.

With `C=CC[C@@H](O)c1ccc(OCCO)cc1`, the z-score in assay [1] is 1.23 (inactive) and 1.38 (inactive); in [3] it was 3.24 (inactive) and 1.36 (inactive); in assay [4] it was -0.971 (inactive) and -1.24 (inactive); in assay [5] it was -0.904 (inactive) and -0.902 (inactive); in assay [6], -2.02 (inactive) and -2.07 (inactive); in [7] it was 2.74 and 0.965. For the same compound, the z-score in [8] is -0.976 (inactive) and -0.495 (inactive); in [9], -0.354 (inactive) and -0.393 (inactive); in assay [10], -1.22 and -0.2; in assay [11], 0.589 and 0.923; in assay [12], -0.0396 and 0.764; in assay [13], 1.22 and 0.876. The z-score in [14] was 1.17 and 1.23; in [15], 0.834 and -1.19; in assay [16], 1.28 and 1.15; in [17], -0.53 (inactive) and 0.676 (inactive); in assay [18], 0.871 and 0.81; in [19], 0.00142 and 1.08. Also, in assay [20], the z-score is -0.707 (inactive) and -0.779 (inactive). The composite z-score in [2] was -0.259 and -0.191.

As for `C=CCN(C(=O)C(c1cccs1)N(C(=O)/C=C\C(=O)O)c1c(Cl)cccc1CO)C(C)(C)C` (stereo not given), the z-score in assay [1] is -0.773 (inactive) and -1.1 (inactive); in [3], 0.294 (inactive) and 0.153 (inactive); in assay [4], -0.0344 (inactive) and -0.313 (inactive); in assay [5] it was -0.741 (inactive) and -0.659 (inactive); in assay [6] it was -0.134 (inactive) and -0.0608 (inactive); in assay [7], -0.483 and -0.409. Moreover, the z-score is 0.239 (inactive) and 0.261 (inactive) in [8]; -0.827 (inactive) and -0.628 (inactive) in assay [9]; -0.328 and 0.528 in [10]; 0.422 and -0.237 in [11]; 0.0699 and -0.221 in assay [12]; -0.0685 and 0.369 in assay [13]. The z-score in assay [14] was 0.221 and 0.0812; in assay [15] it was -0.511 and -0.202; in assay [16], -0.99 and -0.519; in [17] it was 0.563 (inactive) and 0.497 (inactive); in [18] it was -0.639 and -0.0626; in assay [19], 0.923 and 0.231. Also, in [20], the z-score was -0.493 (inactive) and -0.643 (inactive). In addition, the composite z-score in assay [2] was 0.045 and 0.192.

For the compound `COc1ccc(O[C@H]2C=C[C@@H](c3ccccc3)O[C@@H]2COC(=O)CCC(C)=NO[C@H](C)c2cn([C@H](CO)Cc3ccccc3)nn2)cc1`, the z-score is 0.756 (inactive) and 0.0906 (inactive) in [1]; 14.1 (active) and 13.6 (active) in assay [3]; 1.6 (inactive) and 2.16 (inactive) in assay [4]; 2.07 (inactive) and 1.09 (inactive) in assay [5]; 0.711 (inactive) and 0.907 (inactive) in [6]; -0.112 and -0.835 in assay [7]. In addition, the z-score in assay [8] was -2.32 (inactive) and -2.14 (inactive); in assay [9] it was 0.0167 (inactive) and -2.56 (inactive); in assay [10], -1.63 and -3.66; in assay [11], -0.748 and -0.352; in [12], 0.498 and 0.0533; in assay [13], -1.06 and -0.619. Moreover, the z-score in assay [14] was -0.764 and -2.3; in assay [15], -2.54 and -1.69; in [16], -0.796 and -0.898; in assay [17], -2.62 (inactive) and -0.634 (inactive); in assay [18], 0.0444 and -0.196; in assay [19] it was -0.704 and 0.182. In addition, the z-score in [20] was 0.385 (inactive) and 0.277 (inactive). For the same compound, the composite z-score in [2] was 0.273 and -0.553.
